The record followed here is PubChem BioAssay.

Calls of active or inactive are those of the source. Unless noted, no rule for the calls is given here.

The nature of assay [1]: anti-His antibody binders, primary screen, artefact control for SMM control protein annotation, biochemical, small-molecule microarray, 635 nm fluorescence (AID 1128).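 Also: score merges feature fluorescence with signal-to-noise for each printed compound spot.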 The note with it: anti-His Alexa647 antibody binding, higher = more signal.
In assay [2] the test system is Human papillomavirus type 1a E7 protein (residues 1-88). The assay can be described thus: HPV1a E7 small-molecule binders, primary screen, biochemical, small-molecule microarray, residues 1-88, 635 nm (AID 1129). The settings on record: small-molecule microarray binding, fluorescence 635 nm; higher = more signal.
Assay [3] deals with Focal adhesion kinase 1 (Homo sapiens) (UniProt Q05397). Briefly: small-molecule microarray binders of FAK, primary screen, biochemical, 635/667 nm fluorescence, BSA, DTT (AID 1130).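 Also: composite of spot emission at 667 nm and signal to noise over triplicate slides.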 The note with it: PTK2 binding, 635 nm fluorescence, higher = more signal.
In assay [4] the test system is Fibrinogen (Alexa647-labelled). The assay can be described thus: fibrinogen binders on compound microarrays, profiling panel, artefact control for SMM control-protein annotation, biochemical, small-molecule microarray, 635/667 nm fluorescence (AID 1131).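 Also: z-score merges 667 nm fluorescence with per-spot signal-to-noise over triplicate slides.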 The note with it: fibrinogen-A647 binding fluorescence, higher = more signal.
In assay [5] the target is Follistatin (Homo sapiens) (UniProt P19883). Briefly: follistatin binders on small-molecule microarrays, primary screen, biochemical, small-molecule microarray, 635/667 nm fluorescence (AID 1132). The settings on record: FST binding, 635 nm fluorescence, higher = more signal.
Assay [6] has as its target Fibroblast growth factor 2 (Homo sapiens) (UniProt P09038). The assay can be described thus: FGF2 binders on small-molecule microarrays, primary screen, biochemical, small-molecule microarray, 635/667 nm fluorescence (AID 1133). The note with it: small-molecule microarray binding, FGF2, fluorescence 635/667; higher = more signal.
Assay [7] is described as follows: mitochondrial membrane potential change in A549 cells, profiling panel, cell-based, JC-1 fluorescence, basal, 24 h, 100 nL (AID 1138).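 Also: A549 lung adenocarcinoma cells under basal conditions with no added stimulus; test concentration not given here.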 The note with it: higher = more signal.
The next assay concerns Lefty1. Briefly: Lefty1 binders on small-molecule microarrays, primary screen, biochemical, small-molecule microarray, 635/667 nm fluorescence (AID 1139). The note with it: small-molecule microarray binding, fluorescence 635/667; higher = more signal.
Assay [8] has as its system wheat germ agglutinin (Triticum aestivum), Alexa647-labelled. Briefly: wheat germ agglutinin binders on compound microarrays, profiling panel, artefact control for SMM control-protein annotation, biochemical, small-molecule microarray, 635/667 nm fluorescence (AID 1140).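 Also: score merges 667 nm feature emission with signal to noise over triplicate slides.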 The note with it: WGA-A647 binding, 635 nm fluorescence, higher = more signal.
Assay [9] addresses Luciferin 4-monooxygenase (Photinus pyralis) (UniProt P08659). Briefly: firefly luciferase enzyme inhibitors, primary screen, biochemical, luminescence, purified enzyme, 2006 set (AID 1141).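 Also: cell-free assay with purified firefly luciferase at 100 ng per well in PBS; test concentration not given here.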 The settings on record: SteadyGlo luminescence, 30 min, higher = more signal, called active from +8 up or from −8 down.
In assay [10] the test system is Wnt5a (protein binding on small-molecule microarray). Briefly: Wnt5a binders on small-molecule microarray, primary screen, biophysical, 635/667 nm fluorescence (AID 1142).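 Also: fluorescence read at 667 nm with signal to noise per printed feature.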 The note with it: 635 nm fluorescence, higher = more signal.
Assay [11] can be described thus: cell viability in Huh7 cells, primary screen, cytotoxicity control for HCV replication inhibitor project, CellTiter-Glo luminescence, basal, 48 h (AID 1143).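 Also: Huh7 hepatoma cells carrying a hepatitis C replication reporter with no stimulus; test concentration not given here.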 The note with it: Huh7 HCV replicon, higher = more signal, called active from +8 up or from −8 down. (In general: ATP-based viability assays read luminescence as a measure of living cells.)
Assay [12] can be described thus: P. aeruginosa biofilm formation inhibitors, primary screen, PAO1 strain, BacTiter-Glo luminescence, LB-PBS (AID 1144). The note with it: 12 h, higher = more signal.
Assay [13] in a line: CREB reporter modulators without forskolin, primary screen, cell-based, PC12, CRE-LacZ reporter, unstimulated (AID 1145). The settings on record: no forskolin, luminescence, 4.5 h, higher = more signal, called active from +8 up or from −8 down.
A short description of assay [14]: CREB reporter modulators under forskolin, primary screen, cell-based, PC12, CRE-LacZ reporter, forskolin-stimulated (AID 1146).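 Also: PC12 cells with 6xCRE LacZ reporter stimulated by forskolin 10 µM; beta-galactosidase reporter signal reflecting CREB driven transcription.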 The note with it: luminescence, 4.5 h, higher = more signal, called active from +8 up or from −8 down.
Assay [15] addresses Streptavidin (Streptomyces avidinii) (UniProt P22629). The assay can be described thus: streptavidin binders on small-molecule microarray, primary screen, artefact control for SMM compound annotation, biophysical, 635/667 nm fluorescence (AID 1147).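 Also: signal reflects streptavidin binding to arrayed compounds as a control protein.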 The note with it: streptavidin binding, higher = more signal.
A short description of assay [16]: small-molecule binders of probe aInhba, primary screen, biochemical, small-molecule microarray, 635/667 nm fluorescence (AID 1148).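 Also: score merges 667nm spot fluorescence with signal-to-noise for antibody binding to printed compounds.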 The note with it: higher = more signal.
The target of assay [17] is Torsin-1A (Homo sapiens) (UniProt O14656). The assay can be described thus: torsin A binders from cell lysate, primary screen, small-molecule microarray, wild-type, 635/667 nm (AID 1149). The settings on record: COS7 hTOR1A-WT lysate, 635 nm fluorescence, higher = more signal.
For assay [18] the target is unchanged. The assay can be described thus: small-molecule binders of mutant TOR1A in lysate, primary screen, cell lysate, small-molecule microarray, COS7 lysate, 635/667 nm fluorescence (AID 1150).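 Also: score pools 667 nm emission and signal to noise measuring lysate protein binding.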 The settings on record: COS7 hTOR1A mutant lysate, 635 nm fluorescence, higher = more signal.
Assay [19] deals with Sonic hedgehog protein (Shh). Briefly: small-molecule binders of Shh protein, primary screen, biochemical, small-molecule microarray, 635/667 nm fluorescence (AID 1151).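 Also: Shh protein binding to compounds spotted on small-molecule microarray slides; score combines spot fluorescence intensity with signal-to-noise across triplicate slides.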 The settings on record: small-molecule microarray binding, 635 nm fluorescence; higher = more signal.

Torsin-1A (Homo sapiens), sequence (O14656 whole entry, looked up): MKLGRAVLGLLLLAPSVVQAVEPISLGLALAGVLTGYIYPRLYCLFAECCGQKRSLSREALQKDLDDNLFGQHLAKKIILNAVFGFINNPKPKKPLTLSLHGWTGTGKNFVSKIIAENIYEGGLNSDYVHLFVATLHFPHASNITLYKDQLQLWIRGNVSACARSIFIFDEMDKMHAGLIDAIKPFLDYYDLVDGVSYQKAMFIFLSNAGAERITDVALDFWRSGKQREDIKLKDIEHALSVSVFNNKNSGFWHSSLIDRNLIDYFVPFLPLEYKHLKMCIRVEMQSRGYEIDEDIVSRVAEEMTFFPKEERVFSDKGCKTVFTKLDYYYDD
Follistatin (Homo sapiens), sequence (P19883 whole entry, looked up): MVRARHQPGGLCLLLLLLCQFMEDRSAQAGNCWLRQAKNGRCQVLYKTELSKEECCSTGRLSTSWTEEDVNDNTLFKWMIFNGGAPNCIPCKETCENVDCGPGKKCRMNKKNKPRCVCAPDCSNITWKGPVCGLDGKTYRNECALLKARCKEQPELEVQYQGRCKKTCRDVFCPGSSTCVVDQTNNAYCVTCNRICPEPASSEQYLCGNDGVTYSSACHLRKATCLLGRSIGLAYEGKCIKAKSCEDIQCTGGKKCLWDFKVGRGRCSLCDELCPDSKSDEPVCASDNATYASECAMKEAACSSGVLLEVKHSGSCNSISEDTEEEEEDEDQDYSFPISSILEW
Luciferin 4-monooxygenase (Photinus pyralis), sequence (P08659 whole entry, looked up): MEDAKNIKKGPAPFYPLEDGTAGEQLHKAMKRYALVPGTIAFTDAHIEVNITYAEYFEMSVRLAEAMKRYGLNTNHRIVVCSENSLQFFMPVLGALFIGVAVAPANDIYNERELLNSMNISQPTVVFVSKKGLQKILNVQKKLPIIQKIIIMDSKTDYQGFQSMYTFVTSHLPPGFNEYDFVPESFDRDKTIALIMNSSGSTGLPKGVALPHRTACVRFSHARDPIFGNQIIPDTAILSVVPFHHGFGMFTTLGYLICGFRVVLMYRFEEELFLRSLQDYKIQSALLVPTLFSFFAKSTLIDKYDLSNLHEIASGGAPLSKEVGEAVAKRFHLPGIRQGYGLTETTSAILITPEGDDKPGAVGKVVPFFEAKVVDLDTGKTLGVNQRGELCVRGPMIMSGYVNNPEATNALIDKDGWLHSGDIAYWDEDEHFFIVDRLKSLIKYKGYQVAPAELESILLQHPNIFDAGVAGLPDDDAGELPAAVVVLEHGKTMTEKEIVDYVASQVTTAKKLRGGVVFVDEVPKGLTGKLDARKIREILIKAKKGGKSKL
Streptavidin (Streptomyces avidinii), sequence (P22629 whole entry, looked up): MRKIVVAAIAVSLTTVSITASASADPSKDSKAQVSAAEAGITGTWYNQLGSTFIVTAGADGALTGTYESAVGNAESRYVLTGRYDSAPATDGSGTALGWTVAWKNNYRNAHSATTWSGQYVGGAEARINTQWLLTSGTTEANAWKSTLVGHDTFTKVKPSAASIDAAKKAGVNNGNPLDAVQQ
Fibroblast growth factor 2 (Homo sapiens), sequence (P09038 whole entry, looked up): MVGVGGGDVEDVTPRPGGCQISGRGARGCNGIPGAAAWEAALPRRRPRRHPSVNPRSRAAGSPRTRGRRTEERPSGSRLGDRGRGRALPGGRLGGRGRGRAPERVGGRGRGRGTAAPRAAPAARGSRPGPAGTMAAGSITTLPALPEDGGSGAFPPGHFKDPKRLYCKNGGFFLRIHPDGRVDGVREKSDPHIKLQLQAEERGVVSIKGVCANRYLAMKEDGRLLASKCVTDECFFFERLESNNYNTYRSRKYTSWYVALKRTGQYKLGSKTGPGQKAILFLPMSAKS
Focal adhesion kinase 1 (Homo sapiens), sequence (Q05397 whole entry, looked up): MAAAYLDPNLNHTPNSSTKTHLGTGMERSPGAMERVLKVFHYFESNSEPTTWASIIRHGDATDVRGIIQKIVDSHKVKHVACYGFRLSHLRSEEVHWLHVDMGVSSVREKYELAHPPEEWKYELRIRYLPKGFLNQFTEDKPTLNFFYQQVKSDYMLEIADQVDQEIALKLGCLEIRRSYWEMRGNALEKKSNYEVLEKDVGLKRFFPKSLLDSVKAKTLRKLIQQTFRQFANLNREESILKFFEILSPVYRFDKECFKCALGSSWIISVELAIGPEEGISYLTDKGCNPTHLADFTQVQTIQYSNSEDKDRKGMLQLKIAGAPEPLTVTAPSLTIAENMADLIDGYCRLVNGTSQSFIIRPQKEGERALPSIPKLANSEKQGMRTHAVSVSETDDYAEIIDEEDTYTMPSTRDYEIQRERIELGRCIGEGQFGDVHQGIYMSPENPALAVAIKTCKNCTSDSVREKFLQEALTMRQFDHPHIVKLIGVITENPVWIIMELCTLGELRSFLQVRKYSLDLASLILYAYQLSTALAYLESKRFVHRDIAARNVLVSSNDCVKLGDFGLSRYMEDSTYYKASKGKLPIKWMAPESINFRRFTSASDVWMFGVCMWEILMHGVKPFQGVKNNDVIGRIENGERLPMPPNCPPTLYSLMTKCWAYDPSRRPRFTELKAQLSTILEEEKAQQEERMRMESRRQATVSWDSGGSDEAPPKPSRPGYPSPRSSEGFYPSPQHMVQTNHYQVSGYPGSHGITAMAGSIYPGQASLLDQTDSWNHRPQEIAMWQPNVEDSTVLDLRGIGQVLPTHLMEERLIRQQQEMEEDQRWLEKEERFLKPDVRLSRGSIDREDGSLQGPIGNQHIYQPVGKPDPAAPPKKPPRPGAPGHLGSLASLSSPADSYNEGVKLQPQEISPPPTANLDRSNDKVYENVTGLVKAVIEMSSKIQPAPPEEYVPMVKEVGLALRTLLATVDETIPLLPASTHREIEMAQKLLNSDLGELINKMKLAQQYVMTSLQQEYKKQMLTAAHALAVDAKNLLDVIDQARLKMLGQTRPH

As for `O=C1N(CCS(=O)(=O)c2ccccc2)c2ccccc2[C@H]2OC(c3ccc(OCCCO)cc3)=N[C@@]12CCS(=O)(=O)c1ccccc1`, the composite z-score in assay [1] stood at 3.19; in assay [2] it was 1.21; in [3] it was 0.634; in assay [4] it was 0.943; in [5], 1.42; in [6], 1.74. For the same molecule, the composite z-score in the assay with Lefty1 worked out at 0.589; in assay [8] it was 0.816; in assay [10] it was 1.52; in assay [15] it was 0.842; in [16] it was 1.08; in the assay with Torsin-1A (Homo sapiens) [17], 0.766. In addition, the figures for the composite z-score (in the assay with Torsin-1A (Homo sapiens) [18]; in [19]) were 1.03 and 1.66, respectively. Also, the z-score in assay [7] was -1.23; in assay [9], -3.3 (inactive); in [11] it was -1.61 (inactive); in assay [12], 1 (inactive); in assay [13], 3.35 (inactive); in assay [14], -0.168 (inactive).
Take `COc1cc(NN2C(C(O)c3ccc(I)cc3)C=CC3C(=O)N(C)C(=O)C32)cc(OC)c1OC` (stereo not given): the composite z-score in assay [1] is 2.61; in [2], 0.351; in assay [3], 1.2; in assay [4] it was -0.472; in [5] it was -0.0712; in [6] it was -0.893. Further, the composite z-score was -0.595 in the assay on Lefty1; 0.701 in [8]; 0.212 in [10]; -0.105 in assay [15]; 0.0074 in [16]; -0.442 with Torsin-1A (Homo sapiens) [17]. In addition, the composite z-score was 1.42 with Torsin-1A (Homo sapiens) [18] and -0.441 in [19]. Moreover, the z-score in assay [7] was 0.223; in assay [9], -0.977 (inactive); in [11], -2.58 (inactive); in [12] it was -0.126 (inactive); in assay [13], -0.326 (inactive); in assay [14], -0.445 (inactive).
With `N#Cc1ccc(NN2C(C(O)c3ccccc3)C=CC3C(=O)N(c4ccccc4)C(=O)C32)cc1` (stereo not given), the composite z-score in assay [1] is 0.324; in assay [2], 0.954; in [3] it was 0.452; in [4], -0.456; in assay [5], 0.927; in assay [6] it was -0.217. The composite z-score with Lefty1 was -0.272; in [8], 0.635; in assay [10], 0.213; in assay [15] it was 0.475; in assay [16], 0.11; in the assay with Torsin-1A (Homo sapiens) [17], 0.408. The composite z-score with Torsin-1A (Homo sapiens) [18] is -0.0163; in [19] it was -0.67. Moreover, the z-score in assay [7] was 1.41; in [9] it was 0.884 (inactive); in assay [11] it was 0.574 (inactive); in [12], -0.121 (inactive); in [13], -1.11 (inactive); in [14], 1.06 (inactive).
On to `O=C(C=C(CC(O)c1cccc(Cl)c1)OCCF)OCCF` (stereo not given), for which the composite z-score in assay [1] was -0.144; in [2], -1.59; in assay [3], -0.401; in assay [4] it was -1.35; in assay [5], -0.885; in assay [6] it was -0.576. In addition, the composite z-score in the assay on Lefty1 is -0.94; in assay [8], -0.442; in [10], -0.234; in assay [15], -0.0847; in assay [16], -0.267; with Torsin-1A (Homo sapiens) [17], -0.489. The results for the composite z-score (with Torsin-1A (Homo sapiens) [18]; in assay [19]) were -0.167 and -0.335, respectively. For the same molecule, the z-score in [7] was 0.0691; in assay [9], 0.364 (inactive); in [11], -3.1 (inactive); in [12] it was 0.117 (inactive); in assay [13], 0.481 (inactive); in [14] it was -0.722 (inactive).
On to `C=CCC(OC(C)=O)[C@@H]1[C@@H](N(Cc2cc3ccccc3o2)C(=O)Cc2ccc(OC)cc2)c2cc(OCCCO)ccc2N1C(=O)c1ccc(-c2ccccc2)cc1` (stereo not given in full), for which the composite z-score is -0.316 in [1]; -0.313 in assay [2]; 0.107 in assay [3]; -0.203 in [4]; 0.352 in assay [5]; 0.133 in assay [6]. In addition, the composite z-score with Lefty1 was -0.492; in assay [8] it was -0.272; in assay [10], 0.0628; in assay [15] it was 0.215; in assay [16] it was 0.105; with Torsin-1A (Homo sapiens) [17], 0.176. Also, the composite z-score with Torsin-1A (Homo sapiens) [18] is 0.262; in assay [19], 0.0275. Also, the z-score was 0.94 in assay [7]; -0.52 (inactive) in [9]; -0.279 (inactive) in assay [11]; -0.866 (inactive) in [12]; 2.47 (inactive) in [13]; -0.362 (inactive) in [14].
